# Assays:
# Test in all cases: PBM binding z-score (relative to random genomic background probes); higher = stronger binding; sequences stand for … in GC…GCGATTGACAGCGTAGAATGAAGG
# [1] = tested on: PPARg:RXRa DBDmut IVT, anti-RXR (DBD mutation: RXRa K156A/R161A, NR concentration 270 nM, RXRa partner concentration 90 nM)
# Outline: (§1)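 Random background probes are the reference for binding z-scores. These scores derive from regression-normalized fluorescence on custom Agilent 4×180K protein-binding microarrays incubated 1 h with ligand-free nuclear receptor dimers. Binding was detected with antibodies against each partner (one per run).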
# [2] = tested on: PPARg:RXRa IVT, anti-PPARg (NR concentration 270 nM, RXRa partner concentration 90 nM)
# Outline: as §1
# [3] = tested on: PPARg DBDmut:RXRa IVT, anti-PPARg (DBD mutation: PPARg1 K132A/R137A, NR concentration 270 nM, RXRa partner concentration 90 nM)
# Outline: as §1
# [4] = tested on: PPARg DBDmut IVT, anti-PPARg (DBD mutation: PPARg1 K132A/R137A, NR concentration 270 nM)
# Outline: as §1
# [5] = tested on: PPARg homodimer (NR concentration 180 nM)
# Outline: as §1
# [6] = tested on: PXR:RXRa (NR concentration 270 nM, RXRa partner concentration 90 nM)
# Outline: as §1
# [7] = tested on: PXR homodimer (NR concentration 270 nM)
# Outline: as §1
# [8] = tested on: RARa:RXR (NR concentration 270 nM, RXRa partner concentration 90 nM)
# Outline: as §1
# [9] = tested on: RARa homodimer (NR concentration 270 nM)
# Outline: as §1
# [10] = tested on: RARb:RXRa (NR concentration 270 nM, RXRa partner concentration 90 nM)
# Outline: as §1
# [11] = tested on: RARb homodimer (NR concentration 270 nM)
# Outline: as §1
# [12] = tested on: RARg:RXRa (NR concentration 270 nM, RXRa partner concentration 90 nM)
# Outline: as §1
# [13] = tested on: RARg homodimer (NR concentration 270 nM)
# Outline: as §1
# [14] = tested on: RXRa DBDmut IVT, anti-RXR (DBD mutation: RXRa K156A/R161A, NR concentration 90 nM)
# Outline: as §1
# [15] = tested on: RXRa homodimer (NR concentration 180 nM)
# Outline: as §1
# [16] = tested on: THRa:RXRa (NR concentration 90 nM, RXRa partner concentration 90 nM)
# Outline: as §1
# [17] = tested on: THRa homodimer (NR concentration 90 nM)
# Outline: as §1
# [18] = tested on: VDR homodimer (NR concentration 270 nM)
# Outline: as §1
Sequence,PBM binding z-score [1],PBM binding z-score [2],PBM binding z-score [3],PBM binding z-score [4],PBM binding z-score [5],PBM binding z-score [6],PBM binding z-score [7],PBM binding z-score [8],PBM binding z-score [9],PBM binding z-score [10],PBM binding z-score [11],PBM binding z-score [12],PBM binding z-score [13],PBM binding z-score [14],PBM binding z-score [15],PBM binding z-score [16],PBM binding z-score [17],PBM binding z-score [18]
CCTGACGGGTCAAGGTTATAGCACGGGTGGTACG,0.0106,1.52,-0.561,-0.647,1.94,2.74,0.233,3.65,0.717,3.78,3.21,4.37,4.65,0.202,4.64,2.63,0.682,1.34
TCATATAGGTAAAAGGTGAAAGTAGGTGTGGTAA,5.54,5.11,1.51,2.06,2.38,2.11,0.728,3.45,2.24,2.06,2.04,2.13,1.16,2.18,3.34,2.19,0.852,0.549
TCTTGTAGATCAGCAGGTTAAGAAAGCTGGCCAA,1.47,0.491,0.15,0.117,-0.272,0.155,-0.284,0.351,-0.421,0.213,-0.155,-0.199,-0.355,0.476,0.261,-0.0256,-0.621,-0.371
TCTAGTTGGTCAAGGGTCACACACTCGAAATGCG,2.52,5.1,1.64,0.978,4.73,4.32,0.895,5.98,2.83,3.94,4.19,5.29,4.87,1.59,6.31,3.13,1.47,2.76
CGAACTAGGTCAGAAGAGGACAGTGAAGGATGAT,7.13,7.32,3.38,1.51,1.15,2.5,-0.0219,2.42,0.202,3.05,2.53,2.68,3.66,0.392,1.03,4.34,0.406,0.275
CATACTAGGTCACCGGAAGGTCAAAGTCCGCATG,7.07,8.03,4.35,1.99,7.45,5.88,2.1,7.25,2.75,5.21,5.62,8.44,7.45,2.21,6.33,4.43,3.31,3.9
CCGTCTGGGGCAAGGTTACCATAACGCACAGCCA,1.75,2.43,-0.591,-1.54,0.46,0.036,-0.461,0.632,0.0974,1.72,1.05,1.06,1.13,-0.58,0.988,1.15,0.197,0.0669
AGAATGAGGTTACCAAAGATGAGGGAAACGCTTG,3.67,3.1,1.29,0.621,0.657,1,0.117,1.79,0.142,2.14,0.76,1.85,1.54,1.22,2.43,2.55,0.977,0.767
CAAACTAGGTCAACGTCAAAGTCGGTTTGTGCCA,8.75,8.75,5.16,4.41,2.59,1.58,0.241,2.38,0.739,4.11,3.56,4.05,4.97,1.68,2.9,3,1.02,1.07
ATCACTAGGTAAAAGTTCAGTGAATCCCGAGGAT,3.38,4.52,1.04,1.36,1.02,2.08,1.55,1.9,1.02,2.49,2.5,2.11,1.85,0.717,1.85,1.32,0.468,1.8
TCTAGCAGGCCGGAGGGTCACTCAAGAGGTACGG,0.524,-0.0805,-0.889,-1.31,0.278,0.98,-0.311,1.65,-0.429,1.74,2.33,2.01,1.52,0.00965,2.13,1.44,-0.391,0.104
TCTATTAGTTTAAGGGCAACCGACGAGTCCGTTT,2.37,0.624,0.439,1.5,1.46,1.39,1.67,1.39,1.3,2.22,2.12,0.831,1.17,1.94,0.958,2.69,2.56,2.78
ATCTCTCGGTAAAAGTTCAGTGAATCCCGAGGAT,-0.48,1.24,1.23,1.28,1.06,1.92,1.71,0.639,0.811,2.4,2.43,1.76,2.03,0.823,0.954,0.761,0.0329,1.74
AGATTGAGGTTATACGTAGATCAGGGAAGAAAGT,2.54,1.38,1.05,1.23,0.726,1.23,0.75,1.7,0.422,1.28,0.842,1.71,0.96,1.28,2.2,2.24,0.943,0.908
TCTAGTTGGTCACGTAGGTCACACACGACGGGTA,2.33,3.55,1.17,0.772,2.46,2.27,0.538,2.84,0.979,3.26,3.66,3.36,3.67,1.06,2.91,2.39,1.04,1.22

# Source: the supplement of paper PMC6555819
